{
  "source": "PubChem BioAssay (NCI)",
  "assay": "NCI Yeast Anticancer Drug Screen. Data for the rad50EPP+ strain (AID 151);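 further: 0% = growth of vehicle-treated control cultures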",
  "settings": "S. cerevisiae rad50 mutant strain, hits give high values",
  "description": "Growth inhibition of yeast strains with defined genetic alterations is measured as a screen for potential anti-cancer activity. Selected strains with alterations in DNA damage repair or cell cycle control were exposed to compounds and growth inhibition was measured relative to vehicle treated controls. The strain used in this assay is rad50EPP+",
  "note": "Compounds without any hit were thinned out: in the full panel of roughly 79,000, 15% have a hit. A number with no mark means an inactive call. Active and inactive are the calls of the source. No stated cut-off is given here; in the data, active means growth inhibition above about 70%; inactive means the rest.",
  "data": [
    {"smiles": "CCOC(=O)c1[nH]c2cccc3c2c1CC(Br)C3=O", "note": "(stereo not given)", "values": [
      {"measurement": "growth inhibition", "setting": "at 1.2 µM", "value": -31, "unit": "%"},
      {"measurement": "growth inhibition", "setting": "at 3.7 µM", "value": -1, "unit": "%"},
      {"measurement": "growth inhibition", "setting": "at 11.0 µM", "value": -12, "unit": "%"},
      {"measurement": "growth inhibition", "setting": "at 33.0 µM", "value": 34, "unit": "%"},
      {"measurement": "growth inhibition", "setting": "at 100.0 µM", "value": 62, "unit": "%"}
    ]},
    {"smiles": "O=C(O)[C@H]1[C@@H](C2CCCCC2)O[C@@H](C2CCCCC2)O[C@H]1C(F)(F)F", "values": [
      {"measurement": "growth inhibition", "setting": "at 1.2 µM", "value": -4, "unit": "%"},
      {"measurement": "growth inhibition", "setting": "at 3.7 µM", "value": -1, "unit": "%"},
      {"measurement": "growth inhibition", "setting": "at 11.0 µM", "value": 2, "unit": "%"},
      {"measurement": "growth inhibition", "setting": "at 33.0 µM", "value": -2, "unit": "%"},
      {"measurement": "growth inhibition", "setting": "at 100.0 µM", "value": -3, "unit": "%"}
    ]},
    {"smiles": "O=C1C(C(O)(C(F)(F)F)C(F)(F)F)CCC1C(O)(C(F)(F)F)C(F)(F)F", "note": "(stereo not given)", "values": [
      {"measurement": "growth inhibition", "setting": "at 1.2 µM", "value": -3, "unit": "%"},
      {"measurement": "growth inhibition", "setting": "at 3.7 µM", "value": -2, "unit": "%"},
      {"measurement": "growth inhibition", "setting": "at 11.0 µM", "value": 3, "unit": "%"},
      {"measurement": "growth inhibition", "setting": "at 33.0 µM", "value": 18, "unit": "%"},
      {"measurement": "growth inhibition", "setting": "at 100.0 µM", "value": 10, "unit": "%"}
    ]},
    {"smiles": "CN(C)CCNC(=O)c1cccc2nc3c(ccc4ccccc43)nc12", "values": [
      {"measurement": "growth inhibition", "setting": "at 1.2 µM", "value": -3, "unit": "%"},
      {"measurement": "growth inhibition", "setting": "at 3.7 µM", "value": 1, "unit": "%"},
      {"measurement": "growth inhibition", "setting": "at 11.0 µM", "value": 15, "unit": "%"},
      {"measurement": "growth inhibition", "setting": "at 33.0 µM", "value": "75% (active)"},
      {"measurement": "growth inhibition", "setting": "at 100.0 µM", "value": "96% (active)"}
    ]},
    {"smiles": "CCOc1ccccc1N1C(=O)CC(Sc2ccccc2N)C1=O", "note": "(stereo not given)", "values": [
      {"measurement": "growth inhibition", "setting": "at 1.2 µM", "value": 19, "unit": "%"},
      {"measurement": "growth inhibition", "setting": "at 3.7 µM", "value": 8, "unit": "%"},
      {"measurement": "growth inhibition", "setting": "at 11.0 µM", "value": 8, "unit": "%"},
      {"measurement": "growth inhibition", "setting": "at 33.0 µM", "value": 16, "unit": "%"},
      {"measurement": "growth inhibition", "setting": "at 100.0 µM", "value": 25, "unit": "%"}
    ]},
    {"smiles": "CCCC(=O)OC(OC(=O)CCC)c1ccc([N+](=O)[O-])o1", "values": [
      {"measurement": "growth inhibition", "setting": "at 1.2 µM", "value": 2, "unit": "%"},
      {"measurement": "growth inhibition", "setting": "at 3.7 µM", "value": 15, "unit": "%"},
      {"measurement": "growth inhibition", "setting": "at 11.0 µM", "value": 46, "unit": "%"},
      {"measurement": "growth inhibition", "setting": "at 33.0 µM", "value": "83% (active)"},
      {"measurement": "growth inhibition", "setting": "at 100.0 µM", "value": "93% (active)"}
    ]},
    {"smiles": "O=S(=O)(CCC[C@H]1[C@@H](CCOCc2ccccc2)C2CCCN1O2)c1ccccc1", "note": "(stereo not given in full)", "values": [
      {"measurement": "growth inhibition", "setting": "at 1.2 µM", "value": 0, "unit": "%"},
      {"measurement": "growth inhibition", "setting": "at 3.7 µM", "value": -1, "unit": "%"},
      {"measurement": "growth inhibition", "setting": "at 11.0 µM", "value": 2, "unit": "%"},
      {"measurement": "growth inhibition", "setting": "at 33.0 µM", "value": 2, "unit": "%"},
      {"measurement": "growth inhibition", "setting": "at 100.0 µM", "value": 4, "unit": "%"}
    ]},
    {"smiles": "COc1ccc(/C(=N/O)c2ccccc2C2=Nc3ccccc3C(NCc3ccccc3)O2)cc1C", "note": "(stereo not given)", "values": [
      {"measurement": "growth inhibition", "setting": "at 1.2 µM", "value": 3, "unit": "%"},
      {"measurement": "growth inhibition", "setting": "at 3.7 µM", "value": 1, "unit": "%"},
      {"measurement": "growth inhibition", "setting": "at 11.0 µM", "value": 15, "unit": "%"},
      {"measurement": "growth inhibition", "setting": "at 33.0 µM", "value": 49, "unit": "%"},
      {"measurement": "growth inhibition", "setting": "at 100.0 µM", "value": "82% (active)"}
    ]}
  ]
}
